Our source for the composite z-score, composite Z-score and z-score values is PubChem BioAssay.

Assay [1] deals with Albumin (Bos taurus) (UniProt P02769). The experiment in a line: bovine serum albumin binders on microarray, profiling panel, artefact control for SMM control protein annotation, biochemical, small-molecule microarray, Alexa647 label, 635/667 nm fluorescence (AID 1118).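 Further: score merges 667 nm emission intensity and signal-to-noise per printed compound spot.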 The following applies: BSA-A647 binding, fluorescence 635 nm, higher = more signal.
Albumin (Bos taurus), sequence (P02769 whole entry, looked up): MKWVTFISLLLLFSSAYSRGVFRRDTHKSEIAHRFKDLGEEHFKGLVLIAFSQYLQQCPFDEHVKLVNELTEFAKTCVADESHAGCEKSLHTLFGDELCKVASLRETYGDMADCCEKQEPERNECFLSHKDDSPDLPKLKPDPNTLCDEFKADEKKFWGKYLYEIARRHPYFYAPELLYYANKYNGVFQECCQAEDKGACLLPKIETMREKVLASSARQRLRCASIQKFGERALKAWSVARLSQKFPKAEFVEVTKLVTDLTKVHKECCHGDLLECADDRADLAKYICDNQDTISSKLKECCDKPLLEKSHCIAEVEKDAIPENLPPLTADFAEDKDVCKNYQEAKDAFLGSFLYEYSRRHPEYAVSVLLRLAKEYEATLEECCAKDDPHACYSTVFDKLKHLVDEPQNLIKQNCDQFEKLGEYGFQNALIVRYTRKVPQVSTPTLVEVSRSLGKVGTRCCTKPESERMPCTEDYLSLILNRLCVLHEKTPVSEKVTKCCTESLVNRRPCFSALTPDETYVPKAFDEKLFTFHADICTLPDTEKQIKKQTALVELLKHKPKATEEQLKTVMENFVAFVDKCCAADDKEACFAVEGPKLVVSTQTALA
A short description of assay [2]: small-molecule microarray binders of probe aXIP, primary screen, biochemical, NeuroSMM set, 635/667 nm fluorescence (AID 1119).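 Further: probe is the protein aXip251-270 applied at 1 µg/mL to compound-printed slides; binding of probe to printed compounds measured as 667 nm fluorescence plus signal to noise.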 The note with it: higher = more signal, called active from +8 up or from −8 down.
Assay [3] can be described thus: small-molecule binders of probe aNOTCH3, primary screen, biochemical, small-molecule microarray, 635/667 nm fluorescence (AID 1120).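 Further: probe is a biotin-tagged antibody raised against NOTCH3 rather than NOTCH3 protein; score merges spot fluorescence near 667 nm with spot signal to noise.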 The note with it: higher = more signal.
Assay [4] can be described thus: small-molecule binders of probe aNOTCH2, primary screen, biochemical, small-molecule microarray, 635/667 nm fluorescence (AID 1121).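 Further: score merges feature fluorescence read at 667 nm with its signal to noise.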 The note with it: higher = more signal.
The target in assay [5] is Carbonic anhydrase 2 (Homo sapiens) (UniProt P00918). The experiment in a line: CAII small-molecule binders, profiling panel, biochemical, small-molecule microarray, Alexa647-labelled CAII (AID 1122). The following applies: CAII-A647 binding fluorescence, higher = more signal.
A short description of assay [6]: COS7 lysate on small-molecule microarray, probe aHis, 635 nm (AID 1123).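 Further: z-score combines 667nm fluorescence intensity with signal-to-noise per printed compound spot.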 The note with it: COS7 cell lysate, fluorescence, higher = more signal.
Assay [7] can be described thus: compound binding in COS7 lysate, probe aLAP1, primary screen, cell lysate, small-molecule microarray (AID 1124).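 Further: lysate comes from COS7 cells expressing LAP1 and is applied at 0.3 µg/mL; score merges spot fluorescence near 667 nm with signal-to-noise over triplicate slides.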 The following applies: probe aLAP1, fluorescence, higher = more signal.
The test system of assay [8] is Sam68 (KHDRBS1). The experiment in a line: Sam68 small-molecule binders, primary screen, biochemical, small-molecule microarray, 635 nm fluorescence (AID 1125).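 Further: score merges 667 nm channel intensity with signal to noise over triplicate slides.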 The following applies: small-molecule microarray binding, higher = more signal.
Assay [9] concerns Chordin-like protein 2 (CHRDL2). The experiment in a line: CHRDL2 small-molecule binders, primary screen, biochemical, small-molecule microarray, 635 nm fluorescence (AID 1126).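 Further: printed compound slides probed with Chrdl2 protein at 4 µg/mL for 1 h at 4 C; score merges 667 nm emission intensity with signal to noise over three replicate slides.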 The following applies: small-molecule microarray binding, fluorescence 635 nm; higher = more signal.
In assay [10] the target is Concanavalin-A (Canavalia ensiformis) (UniProt P02866). Put plainly: ConA small-molecule binders, primary screen, artefact control for SMM control protein annotation, biochemical, small-molecule microarray, Alexa647 label, 635 nm (AID 1127).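 Further: z combines 667 nm emission intensity with signal-to-noise across three replicate slides.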 The following applies: ConA-A647 binding fluorescence, higher = more signal.
Concanavalin-A (Canavalia ensiformis), sequence (P02866 whole entry, looked up): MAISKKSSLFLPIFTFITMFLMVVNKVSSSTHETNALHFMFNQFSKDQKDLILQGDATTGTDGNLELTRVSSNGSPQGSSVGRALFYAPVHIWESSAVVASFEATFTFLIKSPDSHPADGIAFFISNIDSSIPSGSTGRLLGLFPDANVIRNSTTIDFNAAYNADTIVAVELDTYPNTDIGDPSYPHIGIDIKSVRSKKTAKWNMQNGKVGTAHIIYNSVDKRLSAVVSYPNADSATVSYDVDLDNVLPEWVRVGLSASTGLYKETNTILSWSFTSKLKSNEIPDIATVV
Assay [11] in a line: anti-His antibody binders, primary screen, artefact control for SMM control protein annotation, biochemical, small-molecule microarray, 635 nm fluorescence (AID 1128).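 Further: score merges feature fluorescence with signal-to-noise for each printed compound spot.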 The note with it: anti-His Alexa647 antibody binding, higher = more signal.
The test system of assay [12] is Human papillomavirus type 1a E7 protein (residues 1-88). Put plainly: HPV1a E7 small-molecule binders, primary screen, biochemical, small-molecule microarray, residues 1-88, 635 nm (AID 1129). The following applies: small-molecule microarray binding, fluorescence 635 nm; higher = more signal.
Assay [13] concerns the target Focal adhesion kinase 1 (Homo sapiens) (UniProt Q05397). The experiment in a line: small-molecule microarray binders of FAK, primary screen, biochemical, 635/667 nm fluorescence, BSA, DTT (AID 1130).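 Further: composite of spot emission at 667 nm and signal to noise over triplicate slides.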 The following applies: PTK2 binding, 635 nm fluorescence, higher = more signal.
Assay [14] has as its system Fibrinogen (Alexa647-labelled). Put plainly: fibrinogen binders on compound microarrays, profiling panel, artefact control for SMM control-protein annotation, biochemical, small-molecule microarray, 635/667 nm fluorescence (AID 1131).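 Further: z-score merges 667 nm fluorescence with per-spot signal-to-noise over triplicate slides.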 The note with it: fibrinogen-A647 binding fluorescence, higher = more signal.
Assay [15] has as its target Follistatin (Homo sapiens) (UniProt P19883). Put plainly: follistatin binders on small-molecule microarrays, primary screen, biochemical, small-molecule microarray, 635/667 nm fluorescence (AID 1132). The note with it: FST binding, 635 nm fluorescence, higher = more signal.
Assay [16] concerns the target Fibroblast growth factor 2 (Homo sapiens) (UniProt P09038). Put plainly: FGF2 binders on small-molecule microarrays, primary screen, biochemical, small-molecule microarray, 635/667 nm fluorescence (AID 1133). The note with it: small-molecule microarray binding, FGF2, fluorescence 635/667; higher = more signal.
A short description of assay [17]: mitochondrial membrane potential change in A549 cells, profiling panel, cell-based, JC-1 fluorescence, basal, 24 h, 100 nL (AID 1138).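 Further: A549 lung adenocarcinoma cells under basal conditions with no added stimulus; test concentration not given here.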 The following applies: higher = more signal.
In assay [18] the test system is Lefty1. Put plainly: Lefty1 binders on small-molecule microarrays, primary screen, biochemical, small-molecule microarray, 635/667 nm fluorescence (AID 1139). The note with it: small-molecule microarray binding, fluorescence 635/667; higher = more signal.
Assay [19] concerns wheat germ agglutinin (Triticum aestivum), Alexa647-labelled. The experiment in a line: wheat germ agglutinin binders on compound microarrays, profiling panel, artefact control for SMM control-protein annotation, biochemical, small-molecule microarray, 635/667 nm fluorescence (AID 1140).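 Further: score merges 667 nm feature emission with signal to noise over triplicate slides.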 The following applies: WGA-A647 binding, 635 nm fluorescence, higher = more signal.
For assay [20], the target named is Luciferin 4-monooxygenase (Photinus pyralis) (UniProt P08659). The experiment in a line: firefly luciferase enzyme inhibitors, primary screen, biochemical, luminescence, purified enzyme, 2006 set (AID 1141).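 Further: cell-free assay with purified firefly luciferase at 100 ng per well in PBS; test concentration not given here.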 The following applies: SteadyGlo luminescence, 30 min, higher = more signal, called active from +8 up or from −8 down.
Luciferin 4-monooxygenase (Photinus pyralis), sequence (P08659 whole entry, looked up): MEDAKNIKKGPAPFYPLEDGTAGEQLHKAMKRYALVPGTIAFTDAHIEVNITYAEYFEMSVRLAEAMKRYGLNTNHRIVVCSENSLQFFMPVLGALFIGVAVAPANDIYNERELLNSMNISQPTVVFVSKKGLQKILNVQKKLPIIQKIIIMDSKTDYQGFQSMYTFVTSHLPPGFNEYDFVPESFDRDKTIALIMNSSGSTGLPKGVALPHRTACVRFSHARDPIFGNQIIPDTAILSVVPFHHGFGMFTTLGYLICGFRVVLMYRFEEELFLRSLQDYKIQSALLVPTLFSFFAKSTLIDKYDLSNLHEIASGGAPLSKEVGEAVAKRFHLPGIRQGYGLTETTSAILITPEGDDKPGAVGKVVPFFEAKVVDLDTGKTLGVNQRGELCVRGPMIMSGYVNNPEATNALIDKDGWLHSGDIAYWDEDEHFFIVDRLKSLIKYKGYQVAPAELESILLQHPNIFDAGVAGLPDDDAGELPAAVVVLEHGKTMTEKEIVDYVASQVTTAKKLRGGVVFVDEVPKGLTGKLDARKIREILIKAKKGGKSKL

Active and inactive are the calls of the source.

Fibroblast growth factor 2 (Homo sapiens), sequence (P09038 whole entry, looked up): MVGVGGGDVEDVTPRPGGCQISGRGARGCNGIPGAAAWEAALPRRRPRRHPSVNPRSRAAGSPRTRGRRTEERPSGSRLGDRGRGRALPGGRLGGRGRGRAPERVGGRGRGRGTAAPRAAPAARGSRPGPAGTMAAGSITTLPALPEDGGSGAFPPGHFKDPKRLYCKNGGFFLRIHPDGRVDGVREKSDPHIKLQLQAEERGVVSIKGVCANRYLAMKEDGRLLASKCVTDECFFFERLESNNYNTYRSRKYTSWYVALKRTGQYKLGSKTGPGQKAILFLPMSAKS
Follistatin (Homo sapiens), sequence (P19883 whole entry, looked up): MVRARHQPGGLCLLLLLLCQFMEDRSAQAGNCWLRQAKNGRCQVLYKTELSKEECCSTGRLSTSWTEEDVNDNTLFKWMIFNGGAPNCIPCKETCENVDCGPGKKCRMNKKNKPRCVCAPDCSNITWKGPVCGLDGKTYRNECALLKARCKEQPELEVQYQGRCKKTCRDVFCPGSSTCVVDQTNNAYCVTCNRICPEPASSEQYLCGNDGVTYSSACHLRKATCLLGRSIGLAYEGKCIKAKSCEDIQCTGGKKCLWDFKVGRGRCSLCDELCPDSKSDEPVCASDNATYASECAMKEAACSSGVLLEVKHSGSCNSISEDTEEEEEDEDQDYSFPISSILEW
Focal adhesion kinase 1 (Homo sapiens), sequence (Q05397 whole entry, looked up): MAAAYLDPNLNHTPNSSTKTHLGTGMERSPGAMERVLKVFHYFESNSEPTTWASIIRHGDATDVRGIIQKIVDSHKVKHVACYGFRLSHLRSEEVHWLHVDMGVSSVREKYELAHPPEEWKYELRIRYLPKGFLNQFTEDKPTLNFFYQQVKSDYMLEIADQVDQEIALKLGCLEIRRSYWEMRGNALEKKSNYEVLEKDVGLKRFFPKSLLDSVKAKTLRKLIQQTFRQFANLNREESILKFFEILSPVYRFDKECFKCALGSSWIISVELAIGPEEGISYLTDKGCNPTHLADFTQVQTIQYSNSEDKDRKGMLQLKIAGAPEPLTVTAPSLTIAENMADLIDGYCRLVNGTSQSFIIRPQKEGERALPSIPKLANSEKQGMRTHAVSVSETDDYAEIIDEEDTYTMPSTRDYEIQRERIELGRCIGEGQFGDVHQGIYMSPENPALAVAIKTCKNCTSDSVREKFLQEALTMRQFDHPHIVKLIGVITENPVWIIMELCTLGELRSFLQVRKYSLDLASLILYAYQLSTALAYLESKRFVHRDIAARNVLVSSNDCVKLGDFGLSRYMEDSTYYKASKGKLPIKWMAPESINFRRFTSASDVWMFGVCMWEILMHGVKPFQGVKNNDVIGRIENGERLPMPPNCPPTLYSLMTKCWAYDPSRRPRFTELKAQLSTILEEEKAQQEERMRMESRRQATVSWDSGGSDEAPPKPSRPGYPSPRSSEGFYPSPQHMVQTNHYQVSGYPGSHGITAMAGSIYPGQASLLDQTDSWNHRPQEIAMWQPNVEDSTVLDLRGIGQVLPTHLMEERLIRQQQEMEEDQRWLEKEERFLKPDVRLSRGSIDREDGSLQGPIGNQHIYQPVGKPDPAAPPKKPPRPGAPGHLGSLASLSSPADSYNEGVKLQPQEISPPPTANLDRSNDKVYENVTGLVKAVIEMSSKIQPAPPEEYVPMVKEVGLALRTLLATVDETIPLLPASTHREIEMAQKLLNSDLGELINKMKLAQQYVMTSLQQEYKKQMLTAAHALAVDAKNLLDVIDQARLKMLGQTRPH

Turning to `CCOC(=O)[C@H](CC(C)C)NC(=O)CCC1CC(OC(=O)NCc2cccc3ccccc23)CC2(CCCC(COC(=O)NCCc3ccccc3OC)O2)O1` (stereo not given in full), the composite z-score in [1] is 0.752; in assay [3], -0.155; in [4], -0.0708; in assay [5], 0.211; in assay [6], 0.398; in assay [7] it was 0.251. For the same compound, the composite z-score turned out to be 1.3 in assay [8]; 0.566 in assay [9]; 1.11 in assay [10]; 1.02 in assay [11]; 1.12 in assay [12]; 0.0969 in assay [13]. The composite z-score in [14] turned out to be 0.949; in assay [15], 0.583; in assay [16], 0.485; in assay [18], 1.5; in assay [19], 0.225. Further, the composite Z-score in [2] is 0.0898 (inactive). The figures for the z-score in [17] and in assay [20] were 0.041 and 0.755 (inactive), respectively.
With `COC(=O)[C@@]1(Cc2ccccc2)[C@H]2c3cc(C(=O)N4CCCC4)n(Cc4ccccn4)c3C[C@H]2CN1C(=O)c1ccccc1`, the composite z-score in assay [1] amounted to 0.939; in assay [3] it was 0.697; in assay [4], 0.284; in assay [5], 0.834; in [6], 3.44; in assay [7], 0.596. For the same compound, the composite z-score in assay [8] was 1.29; in assay [9], 0.331; in [10] it was 1.04; in assay [11] it was 1.81; in assay [12] it was 1.26; in [13] it was 0.846. Further, the composite z-score in [14] was 0.412; in assay [15], 1.24; in assay [16] it was 0.354; in assay [18] it was 0.19; in [19], 0.236. Also, the composite Z-score in assay [2] is 0.193 (inactive). The z-score in assay [17] was 0.449; in assay [20], 1.93 (inactive).
Turning to `C#CCCCON=C1C[C@@H](O)[C@@H](O)[C@@H]2[C@@H]3C(=O)N([C@@H](C)c4ccccc4)C(=O)[C@@H]3CC[C@H]12`, the composite z-score in [1] is 0.161; in [3], 0.0494; in assay [4], -0.0554; in assay [5], -0.0339; in assay [6] it was -0.0684; in assay [7], 0.0595. Moreover, the composite z-score was 0.513 in [8]; 0.523 in assay [9]; 0.282 in assay [10]; 0.449 in assay [11]; 0.621 in assay [12]; 0.48 in assay [13]. Also, the composite z-score was found to be 0.778 in assay [14]; 0.615 in assay [15]; 0.594 in assay [16]; 0.535 in assay [18]; 0.203 in assay [19]. Moreover, in assay [2], the composite Z-score is -0.26 (inactive). Moreover, the z-score in assay [17] is -0.887; in assay [20], 0.794 (inactive).
With `C#CCCCON=C1C[C@@H](O)[C@@H](O)[C@@H]2[C@@H]3C(=O)N(Cc4ccccc4)C(=O)[C@@H]3CC[C@H]12`, the composite z-score was 0.344 in assay [1]; -0.056 in [3]; -0.2 in assay [4]; -0.009 in assay [5]; 0.363 in assay [6]; -0.316 in assay [7]. In addition, the composite z-score was -0.0716 in [8]; 0.477 in assay [9]; 0.372 in [10]; 0.0056 in assay [11]; 0.126 in assay [12]; 0.256 in assay [13]. Moreover, the composite z-score in assay [14] is -0.307; in assay [15], 0.592; in [16], 0.171; in assay [18], 0.582; in assay [19], 0.253. Besides, the composite Z-score in assay [2] was 0.497 (inactive). The z-score was -0.732 in [17] and 0.883 (inactive) in [20].
`CC(=O)OC[C@H]1O[C@H](CC=NOC[C@@H](C)[C@H](OCc2ccccc2)C(C)C)C=C[C@@H]1OC(C)=O`: the composite z-score was -0.428 in [1]; -0.0773 in assay [3]; -0.11 in assay [4]; -0.253 in assay [5]; 0.043 in assay [6]; -0.223 in [7]. Moreover, the composite z-score was 0.377 in [8]; 0.186 in assay [9]; -0.182 in [10]; -1.2 in assay [11]; 0.284 in assay [12]; -0.351 in [13]. For the same compound, the composite z-score was -0.344 in [14]; 0.264 in [15]; 0.155 in [16]; 0.752 in assay [18]; -0.21 in assay [19]. In assay [2], the composite Z-score is 0.156 (inactive). The results for the z-score in assay [17] and in assay [20] were -1.02 and 1.34 (inactive), respectively.
